PubChem BioAssay (EPA / NIEHS)
Calls of active or inactive are those of the source. Rule for the calls: active = hit-call score of the fitted dose curve at least 0.9, where 1 is the maximum; inactive = score below 0.9.

The molecules below were run on Signal transducer and activator of transcription 3 (Homo sapiens) (UniProt P40763) (assay: LTEA_HepaRG_STAT3: Life Technologies and Expression Analysis (LTEA) Assay for Signal transducer and activator of transcription (STAT3) using HepaRG (AID 2283529)). Settings: mRNA level, 48 h; actives raise or lower the signal.
Procedure, shortened: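 Differentiated HepaRG cells, serum-free induction medium, dosed 48 h in duplicate, 8 half-log concentrations from 100 uM in 0.5% DMSO. STAT3 mRNA by qRT-PCR, normalised to ACTB, GAPDH, POLR2A; bidirectional fit versus DMSO.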

Sequence of Signal transducer and activator of transcription 3 (Homo sapiens) (P40763 whole entry, looked up): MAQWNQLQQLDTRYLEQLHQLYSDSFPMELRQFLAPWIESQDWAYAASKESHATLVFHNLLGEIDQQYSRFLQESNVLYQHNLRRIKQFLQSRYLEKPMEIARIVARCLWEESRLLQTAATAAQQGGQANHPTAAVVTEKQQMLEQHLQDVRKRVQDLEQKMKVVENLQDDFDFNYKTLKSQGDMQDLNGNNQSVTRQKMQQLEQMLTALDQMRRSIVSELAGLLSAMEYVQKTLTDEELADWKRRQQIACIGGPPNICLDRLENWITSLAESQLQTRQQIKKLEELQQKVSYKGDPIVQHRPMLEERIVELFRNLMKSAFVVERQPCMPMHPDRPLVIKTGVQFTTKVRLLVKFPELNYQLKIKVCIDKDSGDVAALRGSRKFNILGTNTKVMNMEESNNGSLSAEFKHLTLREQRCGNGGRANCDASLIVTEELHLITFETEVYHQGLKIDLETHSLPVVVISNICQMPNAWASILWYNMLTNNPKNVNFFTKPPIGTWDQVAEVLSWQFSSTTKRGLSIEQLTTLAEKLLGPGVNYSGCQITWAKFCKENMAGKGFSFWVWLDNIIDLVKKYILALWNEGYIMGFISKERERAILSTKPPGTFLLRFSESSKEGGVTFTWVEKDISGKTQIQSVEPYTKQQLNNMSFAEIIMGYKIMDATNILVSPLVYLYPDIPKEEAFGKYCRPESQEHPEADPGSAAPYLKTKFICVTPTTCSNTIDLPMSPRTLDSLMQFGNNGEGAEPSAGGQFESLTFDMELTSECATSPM

SMILES	outcome	AC50
CN(Cc1cnc2nc(N)nc(N)c2n1)c1ccc(C(=O)N[C@@H](CCC(=O)O)C(=O)O)cc1	inactive	–
OCC(CO)(CBr)CBr	inactive	–
Cc1[nH]nc2c1N=C(c1ccccc1Cl)c1cc([N+](=O)[O-])ccc1N2	–	3.77 µM (active)
O=C(CCCN1CCC(O)(c2ccc(Cl)cc2)CC1)c1ccc(F)cc1	inactive	–
N=C(N)c1ccc(OCCCCCOc2ccc(C(=N)N)cc2)cc1	–	29 µM (active)
O=C1NS(=O)(=O)c2ccccc21	inactive	–
CCCCC=O	inactive	–
CCCCc1oc2ccccc2c1C(=O)c1cc(I)c(OCCN(CC)CC)c(I)c1	inactive	–
CCCCCCCCCCCCOS(=O)(=O)O	inactive	–
CCCCC(CC)C(=O)O (stereo unspecified)	inactive	–
CCCCCCCCCCCCCCC	inactive	–
CCC(C)c1ccccc1O (stereo unspecified)	inactive	–
CS(=O)(=O)c1ccc([C@@H](CC2CCCC2)C(=O)Nc2cnccn2)cc1Cl	inactive	–
O=C(c1ccccc1)c1ccccc1	inactive	–
CN(C)CCOC(c1ccccc1)c1ccccc1	inactive	–
CC(=O)Nc1ccc(O)cc1	inactive	–
